Shiga toxin inh = A qHTS for Small Molecule Inhibitors of Shiga Toxin; Vero cells, Shiga toxin protein synthesis inhibition reporter; 290,000 tested, 9.2% active; inhibition, % at 38.7 µM; in the data active means inhibition mostly above about 28%, no sharp cut-off; inactive means mostly below about 43%; further: 0% is about no effect
AMA1 RON2 block = qHTS for Inhibitors of AMA1-RON; Towards Development of Antimalarial Drug Lead: Primary Screen. Plasmodium falciparum AMA1 (3D7) - RON2 peptide interaction. Potency, µM (titrated, usually from 58.2 µM), for inactives: top-dose activity change, negative = inhibition, hits mostly inhibitors. AlphaScreen AMA1-biotinylated RON2 peptide binding. 360,000 tested, 0.2% active. AID 720542, 2013;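 further: potency means the concentration at half of the fitted maximal effect; 0% = vehicle wells and -100% = peptide control; nearly all actives have a fitted effect of over 45% in size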
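AMA1 (3D7) with his tag at 25 nM final met compounds first, then biotinylated RON2 peptide at 25 nM; detection used donor plus acceptor beads, 10 µg/mL apiece, read by AlphaScreen after 30 min at room temperature.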
Cycloheximide cs = Cycloheximide Counterscreen for Small Molecule Inhibitors of Shiga Toxin; 300,000 tested, 12% active; cell reporter, cycloheximide protein synthesis inhibition counterscreen; AID 2314, 2010; max response, %; in the data active means max response mostly above about 13%, no sharp cut-off; inactive means mostly below about 14%; further: read at 38.3 µM for the half of the compounds with a filed dose; 0% is about no effect
Pf growth 48h = Primary qHTS for delayed death inhibitors of the malarial parasite plastid, 48 hour incubation; P. falciparum luciferase growth in erythrocytes, 48 h; Potency, µM (highest dose often 28.7 µM), inactives show at the highest dose activity change, negative = inhibition, usual class: inhibitors; 310,000 tested, 5.9% active; further: potency means the concentration at half of the fitted maximal effect; on the % scale 0 is the no-effect control and ±100 the full control effect
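Growth was read as firefly luciferase luminescence after a 48 h, 37 C, 5% CO2 exposure of compounds to reporter-bearing P. falciparum cultures (0.1% parasitemia, 2% hematocrit final) in Albumax-supplemented RPMI 1640.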
HCV inhibitor = qHTS Assay for Inhibitors of Hepatitis C Virus (HCV); Huh7.5.1 HCVcc-Cre infection, luciferase reporter, 44 h; Potency, µM (titrated, usually from 41.8 µM), for inactives: at the top dose activity change, negative = inhibition, actives largely listed as inhibitors; 340,000 tested, 3.4% active; AID 651820, 2012; further: potency means the concentration at half of the fitted maximal effect; on the % scale 0 is the no-effect control and ±100 the full control effect
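Whole-lifecycle infectious HCVcc-Cre system; cells 1,000/well, compound then virus (~0.5 moi) added 4 h after plating, 44 h culture. Luciferase read 15 sec following 15 min substrate incubation, room temp.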
Pf growth 96h = Primary qHTS for delayed death inhibitors of the malarial parasite plastid, 96 hour incubation; P. falciparum luciferase reporter growth, 96 h; Potency, µM (titrated, usually from 28.7 µM), inactives show at the highest dose activity change, negative = inhibition, most hits filed as inhibitors; 320,000 tested, 6.9% active; AID 504834, 2011; further: potency means the concentration at half of the fitted maximal effect; on the % scale 0 is the no-effect control and ±100 the full control effect
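Two parasite generations (96 h, 37 C, 5% CO2) of compound exposure in infected erythrocytes (0.05% parasitemia, 2% hematocrit). Luciferase-reporter P. falciparum; decreased luminescence indicates inhibited growth, aimed at apicoplast-acting delayed death.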
Active calls of the source: *; u = inconclusive; x = no result shown; + = active, no number; [ ] = dose if it differs, or a comment. Shown are actives, neighbours in structure and some others; about 21% of the full set was active somewhere. Unless noted, the call rests on the fitted dose curve; in most records, active means well fitted curve in the direction sought with a large enough effect; inconclusive means small, poorly fitted or top-dose-only effect, or another doubt; inactive means no such curve, though single readings can be large; an effect the other way counts as inactive or inconclusive.

SMILES | Shiga toxin inh | AMA1 RON2 block | Cycloheximide cs | Pf growth 48h | HCV inhibitor | Pf growth 96h
COc1ccc(C(=S)N2CCOCC2)cc1OC(=O)c1ccc([N+](=O)[O-])cc1[N+](=O)[O-] | -10.0 | -16.8% | 7.3 | 45.8% | 15.9% | 2.0%
CC(=O)c1cccc(Nc2ccc(C#N)cc2)c1 | x | 10.6% | x | x | x | x
O=C(/C=C/c1ccc(-c2ccccc2[N+](=O)[O-])o1)c1ccc(Br)cc1 | 12.2 | -6.7% | 11.2 | -3.6% | u | 5.6%
COC(=O)c1sccc1NC(=S)N1CCCC(C)C1 (centres undefined) | 25.9 | -4.9% | -3.3 | 11.7µM* | -10.3% | u
CCOC(=O)c1c(C)nc2sc3c(=O)n(-c4ccc(C(C)=O)cc4)nnc3c2c1-c1ccc(OC)cc1 | -13.0 | -19.5% | -1.9 | u | 8.91µM* | -13.7%
COc1ccc(CCC2(C)OCC(CCCCO)O2)cc1 (centres undefined) | x | 0.0% | x | x | -1.1% | x
O=S(=O)(C/C(=C/CO)S(=O)(=O)c1ccccc1)c1ccccc1 | 40.9 | -14.2% | 25.8* | u | 10µM* | u
O=C(N/N=C/c1ccc([N+](=O)[O-])cc1)c1cc(C2CC2)[nH]n1 | -16.6 | -15.1% | -0.8 | -20.0% | -16.5% | u
NC(=O)Cn1cc(/C=N/NC(=O)c2ccc(Cn3cc(Cl)cn3)o2)c(-c2ccccc2)n1 | -3.7 | 5.5% | 7.4 | 4.1% | 7.7% | -17.9%
O=C(NC(=S)Nc1ccccn1)c1cccc([N+](=O)[O-])c1 | 76.0* | 95.1% | 42.7* | -15.0% | 7.8% | -17.1%
N#CC(CC(=O)OCc1ccccc1)NC(=O)OCc1ccccc1 (centres undefined) | x | 8.9% | x | x | x | x
CCCN(Cc1ccccc1)C(=S)Nc1cccc(C)c1C | -5.8 | 26.2% | 1.0 | 3.6% | -0.9% | u
Cc1cccc(-n2cnc3cc(C(=O)N4CCCCC4)ccc32)c1 | 99.6* | 5.1% | 40.5* | 0.5% | u | x
c1ccc(SCc2cn(C[C@H]3CC[C@@H]([C@@H]4CC[C@H](Cn5cc(CSc6ccccc6)nn5)O4)O3)nn2)cc1 | -5.6 | -8.3% | 0.6 | -15.4% | u | 14.7µM*
COc1ccccc1OC(=O)c1ccc(S(=O)(=O)N(C)C)cc1 | -6.5 | -11.9% | -1.4 | x | 11.9% | -22.2%
CCCCN(CC(=O)NCCOC)C(=O)Cn1nnc2ccccc21 | -20.6 | -4.4% | -3.8 | 19.1% | -26.8% | -17.7%
Cc1ccc(CNS(=O)(=O)c2ccc(CN3C(=O)c4cccnc4C3=O)s2)o1 | -7.7 | 1.3% | 0.7 | 10.1% | -3.7% | 3.7%
O=C(C[n+]1cccc(Br)c1)c1ccc(-c2ccccc2)cc1 | 34.2 | 0.2% | 22.1* | 0.5% | u | 24.5%
COc1cccc(CNC(=O)CCS(=O)(=O)c2ccccc2Cl)c1 | x | 19.0% | x | -1.5% | 32.2% | u
Cc1ccc2c(CNCc3ccco3)cc(=O)oc2c1 | 54.8* | -9.3% | 37.7* | 69.7% | -24.9% | 61.9%
O=C(Nc1ccc(F)cc1)c1ccc2c(=O)n(CC3CCCO3)c(=S)[nH]c2c1 (centres undefined) | -2.9 | 48.9% | -1.7 | u | -23.0% | 0.6%
Cc1ccc(C(=O)NNc2c3ccccc3nc3ccccc23)cc1 | 85.1* | -5.0% | 41.4* | 13.1µM* | 11.2µM* | -21.6%
O=C(NCCCO)c1ccc(CSc2nc3ccccc3[nH]2)cc1 | 31.1 | 11.7% | 10.7* | 63.9% | -6.5% | 1.8%
CC(C)Cc1nc2ccccc2[nH]1 | -7.0 | -10.7% | -2.9 | 0.0% | 12.3% | 5.5%
Cc1cc(C)cc(N(C(=O)c2snc(C(N)=O)c2N)C(C(=O)NCC2CCCO2)c2cccs2)c1 (centres undefined) | 19.8 | -0.2% | 6.8 | u | 11.2µM* | -1.5%
SMILES | Shiga toxin inh | AMA1 RON2 block | Cycloheximide cs | Pf growth 48h | HCV inhibitor | Pf growth 96h
COC(=O)c1sccc1NC(=S)N1CCN(c2cc(C)ccc2C)CC1 | -2.8 | -16.3% | -4.8 | 10.4µM* | u | -23.9%
O=C(Cc1ccc(Cl)cc1)NCCCn1ccnc1 | -6.0 | -2.6% | 6.0 | u | 2.8% | u
O=C1CC(=O)Nc2cc(S(=O)(=O)Nc3cccc(C(F)(F)F)c3)ccc2N1 | -3.9 | -0.3% | 1.3 | -2.8% | 1.5% | 11.8%
O=C1C(C2=C(O)c3ccccc3C2=O)=Nc2ccccc21 | 65.5* | -17.4% | 25.0* | 6.0% | 10µM* | 24.5%
O=C(NC1CCCCC1)C1CC(=O)N(c2cccc([N+](=O)[O-])c2)C1 (centres undefined) | 18.2 | -7.5% | -2.5 | -1.5% | 7.7% | 36.7%
N=c1c(C(=O)NCC2CCCO2)cc2c(=O)n3ccccc3nc2n1Cc1ccccc1 (centres undefined) | -8.5 | 11.2% | 1.0 | u | 7.08µM* | u
O=C(NCc1ccc(Cl)cc1)c1ccc(OCC2CCCO2)cc1 (centres undefined) | 13.5 | 11.4% | -3.1 | 9.4% | -5.2% | 7.3%
COc1cccc(C(=O)C2CN(c3ccccc3)CC2c2ccc(Cl)cc2)c1 (centres undefined) | 52.5 | -6.4% | 22.5* | 10.4µM* | 12.1% | 10.4µM*
CCOc1ccc(C(=O)NC(=S)Nc2cc(C)ccn2)cc1[N+](=O)[O-] | -6.8 | 20.2% | -4.6 | -11.9% | -15.6% | 8.4%
CCCNc1nc(-c2ccccc2)c(C(=O)OCC)cc1C#N | -8.2 | 34.3% | 4.2 | 11.7µM* | 3.16µM* | 0.0%
CCOc1nc(-c2ccc(OC)cc2)ccc1-c1noc(-c2ccncc2)n1 | -2.3 | -3.0% | -3.2 | u | 4.0% | u
COc1ccc(N2CCN(C(=O)C(=O)c3cn(CC(=O)N4CCCC4)c4ccccc34)CC2)cc1 | x | -4.8% | x | x | x | x
O=C(Nc1cccc(S(=O)(=O)N2CCCCC2)c1)C1CC(=O)N(Cc2ccccc2)C1 (centres undefined) | x | -3.8% | x | 13.1µM* | -25.3% | u
Cc1ccc(C(=O)OCC(=O)NC(C)C2CC3CCC2C3)cc1N (centres undefined) | x | -6.0% | x | x | -2.4% | x
Cc1ccc2nc(C(O)C(O)c3nc4ccc(C)cc4[nH]3)[nH]c2c1 (centres undefined) | 122.0* | 78.3% | 45.7* | -104.0% | -17.4% | x
CC(C)N(Cc1nccn1C)C(=O)c1cc(COc2cccc(C(F)(F)F)c2)on1 | -4.1 | -1.0% | -5.7 | 10.5% | u | -14.1%
Cc1nc(NS(=O)(=O)c2ccccc2)sc1C(=O)NNS(=O)(=O)c1ccccc1 | -9.2 | 11.9% | -6.2 | 6.5% | 15.7% | -23.1%
O=C(COC(=O)Cc1ccc(Br)cc1)Nc1ccc(Cl)cn1 | x | -3.6% | x | x | -2.4% | x
CC(C)(C)NC(=O)Nc1ccc(F)c(Cl)c1 | 14.2 | -10.7% | 13.2 | 21.3% | u | 0.6%
c1ccc(Cc2nnc3sc(-c4ccc5c(c4)OCCO5)nn23)cc1 | 55.7 | 5.5% | 36.0* | x | 13.5% | 1.3%
CC(/C=C/c1ccco1)=N\NC(=O)c1cc(C)[nH]n1 | 3.0 | 5.2% | 2.7 | 4.6% | -5.2% | 10.2%
O=C(NC1CCCCC1)C(=S)NCc1ccccc1 | 82.7* | 75.3% | 20.9* | 37.2% | 8.7% | -14.8%
COc1ccccc1Oc1cc(C#N)c(C#N)cc1-n1nnc2ccccc21 | -22.6 | 10.9% | -3.0 | 9.28µM* | u | 2.33µM*
Cc1ccc(N(CCC(=O)O)S(=O)(=O)c2ccccc2)cc1 | -13.8 | -5.9%[2.32 µM] | 0.4 | -15.6% | 14.9% | 31.6%
O=P(O)(O)OC(CO)CO | -9.9 | x | -1.7 | x | x | x

Source: PubChem (National Center for Advancing Translational Sciences (NCATS))
